Hits are enriched below; roughly 5.4% of the tested compounds scored in any of these assays.
SKKanGAS inh = inhibitors of SKKanGAS S. pyogenes growth in kanamycin (SK-promoter or general growth effect). hit rate 1.3% among 300,000. AID 1662. inhibition, % at 7.5 µM. BacTiter-Glo, 6 h;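 active = mean replicate score, as percent of positive control median, at least 50; inconclusive = mean below 50 but one replicate at or above 50; inactive = mean and every replicate below 50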;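 note: strain carries kanamycin resistance gene driven by streptokinase promoter and grows in 40 µg/ml kanamycin; loss of luminescence reflects streptokinase promoter inhibition or plain growth inhibition; 0% = median of DMSO wells and 100% = positive control at its reference dose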
Beta apoptosis = beta cell apoptosis inhibition | hit rate 0.8% among 300,000 | INS-1E cytokine-induced death, ATP luminescence, 48 h; percent of positive-control rescue, neutral wells zero | protection from apoptosis, % (concentration not given with the values);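 active = Every replicate reaches about 75%, or at least half do and their mean reaches it too, limit read from the data; inconclusive = At least half of replicates reach the limit but their mean does not; inactive = Under half of replicates reach the limit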;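 note: 0% = cytokine-treated negative control wells and 100% = positive control rescue; higher means more ATP so stronger rescue from cytokine killing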
CSC inhib = blocks cancer stem cells; cancer stem cell-like cells viability, luminescence; inhibition, % at 7.5 µM; hit rate 1.1% among 300,000; AID 2717; in the data active = inhibition above about 75%; inconclusive = no clear call, values can overlap the other calls; tested in HMLE shEcad cells
Calb FLC = C. albicans growth modulation with fluconazole | C. albicans CaCi-2 (fluconazole-resistant clinical isolate) + fluconazole, Alamar Blue growth, 48 h | hit rate 0.57% among 300,000 | growth inhibition, % (concentration not given with the values);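 active = growth inhibition above about 58% in most replicates, limit read from the data, passing the limit was not always enough; inconclusive = exactly half the replicates above a set limit; inactive = most replicates below a set limit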;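 note: all wells also contain fluconazole at 8 µg/ml as a sub-toxic cotreatment; 0% = median of DMSO wells and 100% = median of geldanamycin control wells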
MPTP block = inhibitors of mitochondrial permeability transition pore. isolated mouse mitochondria, Ca2+ swelling absorbance, 30 min. inhibition, % at 10 µM. hit rate 1.4% among 360,000. AID 602449;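 active = inhibition of 50% or more, scaled per plate between neutral and stimulator controls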;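 note: 0% = DMSO wells given calcium and 100% = 1 mM EGTA wells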
Mdm2-MdmX inh = inhibitors of human Mdm2/MdmX interaction | hit rate 3% among 330,000 | inhibition, % at 8 µM | AID 485346 | O15151+Q00987 | SaOS-2 split-luciferase Mdm2/MdmX complementation, luminescence;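 active = inhibition of at least 50% at 8 µM in the primary screen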
Target sequence (O15151 whole entry, looked up): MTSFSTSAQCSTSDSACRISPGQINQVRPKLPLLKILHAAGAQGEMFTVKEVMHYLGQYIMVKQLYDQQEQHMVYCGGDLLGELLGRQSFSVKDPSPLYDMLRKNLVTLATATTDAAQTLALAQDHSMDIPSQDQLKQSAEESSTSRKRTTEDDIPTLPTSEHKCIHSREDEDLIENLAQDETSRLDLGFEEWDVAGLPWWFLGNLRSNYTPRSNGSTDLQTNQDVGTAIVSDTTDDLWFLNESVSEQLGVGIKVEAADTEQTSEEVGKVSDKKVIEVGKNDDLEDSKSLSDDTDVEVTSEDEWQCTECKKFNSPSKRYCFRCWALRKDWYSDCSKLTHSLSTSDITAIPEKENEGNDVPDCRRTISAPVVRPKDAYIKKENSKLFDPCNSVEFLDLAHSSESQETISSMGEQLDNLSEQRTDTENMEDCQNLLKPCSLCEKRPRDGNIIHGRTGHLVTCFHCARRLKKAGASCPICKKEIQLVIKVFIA
Target sequence (Q00987 whole entry, looked up): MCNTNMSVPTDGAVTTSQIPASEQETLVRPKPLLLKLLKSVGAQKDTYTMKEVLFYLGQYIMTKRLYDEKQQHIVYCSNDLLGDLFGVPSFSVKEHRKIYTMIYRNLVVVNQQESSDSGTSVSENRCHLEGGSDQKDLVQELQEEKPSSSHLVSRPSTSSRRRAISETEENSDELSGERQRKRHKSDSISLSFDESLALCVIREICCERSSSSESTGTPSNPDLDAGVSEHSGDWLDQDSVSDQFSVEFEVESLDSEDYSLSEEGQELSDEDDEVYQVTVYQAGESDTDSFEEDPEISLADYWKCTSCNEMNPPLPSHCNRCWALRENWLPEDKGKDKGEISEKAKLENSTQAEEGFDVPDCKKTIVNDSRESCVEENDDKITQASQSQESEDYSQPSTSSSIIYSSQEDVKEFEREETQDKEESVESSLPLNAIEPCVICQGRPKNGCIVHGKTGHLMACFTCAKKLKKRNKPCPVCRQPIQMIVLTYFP
Mdm2 MdmX conf = human Mdm2/MdmX binding inhibition, confirmed; inhibition, % at 8 µM; shares compounds with Mdm2-MdmX inh; AID 489028; luminescent assay; hit rate 55% among 10,000; in the data active = inhibition above about 40%
FLuc counter = counter-screen for Mdm2/MdmX inhibitors: full-length luciferase; AID 504607; hit rate 77% among 6,200; shares compounds with Mdm2-MdmX inh; inhibition, % at 8 µM; SaOS-2 full-length luciferase counterscreen, luminescence;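 active = mean inhibition at 8 µM reaching about 37%, which flags the compound as non-specific, limit read from the data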;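 note: p53-null SaOS-2 cells with luciferase driven by a doxycycline-inducible promoter; compound on cells about two nights before reading with doxycycline added after day one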
* = called active by the depositor; ? = inconclusive; . = no result given.

SMILES | SKKanGAS inh | Beta apoptosis | CSC inhib | Calb FLC | MPTP block | Mdm2-MdmX inh | Mdm2 MdmX conf | FLuc counter
CCCCCCCCCCOC(=O)Cn1c(COc2ccccc2)[n+](C)c2ccccc21 | 81.1* | 128.7* | 103.5* | 41.0 | 4.7 | 69.0* | 71.7* | 20.0
CC(=O)Nc1nc(-c2ccc3c(c2)CC(C)N3C(=O)C2CC2)c(C)s1 (configuration not stated) | 15.7 | 7.4 | -3.4 | -0.7 | -1.9 | 85.0* | 85.0* | 53.5*
COc1cc2c(cc1OC)CN(C(=O)c1cccc(S(=O)(=O)N3CCc4ccccc43)c1)CC2 | . | 1.2 | 33.5 | . | 0.9 | 90.2* | 59.4* | 85.7*
CN1C(=O)c2cccc3c(S(N)(=O)=O)ccc1c23 | -2.6 | . | -1.8 | -4.5 | 0.9 | 24.1 | . | .
CCN1CCN(C(=O)CSc2cc(=O)n(CC)c3ccccc23)CC1 | -5.9 | -1.6 | -6.1 | -16.0 | 0.9 | 52.5* | 40.7* | 76.2*
CCOC(=O)c1c(-c2ccccc2)oc2ccc(OCC)cc12 | 1.6 | -0.7 | 10.9 | -11.6 | 1.7 | 4.3 | . | .
CCOC(=O)c1c(NC(=O)c2nc3n(n2)C(C(F)F)CC(C)N3)sc2c1CCCC2 (configuration not stated) | 3.7 | 7.3 | 49.0 | -6.4 | 7.5 | 41.1 | . | .
O=C(Nc1nncs1)c1ccc2c(c1)OCO2 | -11.0 | 1.3 | 19.9 | 3.0 | -2.5 | 9.6 | . | .
CN(Cc1nc2ccccc2c(=O)[nH]1)C(=O)c1cccc(S(=O)(=O)N2CCc3ccccc32)c1 | . | 6.1 | 23.8 | . | 1.9 | 80.9* | 55.0* | 67.6*
COC(=O)N1C(=O)[C@](CC(C)C)(c2ccccc2)N1C(=O)OC | 0.3 | -11.1 | 7.3 | -1.7 | 1.9 | . | . | .
CC(C)=CCC/C(C)=C/CNC(=O)C[C@H]1C[C@H](C(=O)N2CCOCC2)[C@@]2(C)c3[nH]c4ccc(Cl)cc4c3CCN2C1=O | . | . | . | . | -2.3 | 88.3* | 12.0 | .
Cc1ccc(C(=O)O/N=C(\N)c2ccc(Br)cc2)cc1 | -6.4 | -0.3 | -3.9 | 1.2 | 0.1 | 98.0* | 29.4 | .
Nn1c(Cc2ccccc2F)nnc1SCn1nnc2ccccc2c1=O | -1.0 | 0.2 | 5.3 | 23.8 | -0.2 | 4.1 | . | .
Cc1ccc(C(=O)CN2C(=O)c3ccccc3S2(=O)=O)cc1 | 29.1 | -2.4 | 0.1 | -0.5 | 1.3 | 98.4* | 95.7* | 23.0
C/C(N)=C(/C#N)C(=O)CSc1nc2ccc(C)cc2[nH]1 | -3.1 | -5.2 | -16.4 | 24.8 | -1.2 | -146.7 | . | .
COc1ccc(/C=C2\CCCCC2=O)cc1 | -1.2 | -4.1 | -9.0 | 0.8 | 1.4 | -4.0 | . | .
Oc1c(N=NC(=S)Nc2ccccc2F)c2ccccc2n1Cc1ccc(Cl)cc1 | 57.7* | 38.4 | 27.2 | 7.1 | 1.7 | 53.5* | 46.0* | 68.5*
O=C(Nc1ccc(CN2CCS(=O)(=O)CC2)cc1)c1ccc(C(F)(F)F)cc1 | 1.5 | -4.9 | -1.9 | 0.6 | 5.4 | 50.6* | 7.8 | .
CCn1cc([N+](=O)[O-])c(C(=O)Nc2nc(-c3ccc(C)cc3)c(C)s2)n1 | 22.0 | -18.8 | 101.8* | ? | -0.9 | 55.5* | 31.8 | .
Cc1nc(SCC(=O)Nc2ccccc2C(F)(F)F)c(C#N)c(C)c1CC(=O)c1ccc(Br)cc1 | -11.5 | 10.7 | 33.1 | 11.6 | . | 52.8* | 10.3 | .
Cc1ccc(C(c2cc(Cl)c3cccnc3c2O)N2CCN(C)CC2)cc1 (configuration not stated) | 51.0* | 52.1 | 115.2* | 87.8* | 6.3 | 68.8* | 57.1* | 32.5
Cc1cccc(C)c1NC(=S)N(Cc1cccs1)C1CCCC1 | 9.0 | 1.5 | -8.8 | 1.3 | 1.0 | 25.5 | . | .
CN(C)c1ccc(CNCCC(Cc2ccccc2)c2ccco2)cc1 (configuration not stated) | -15.8 | 29.8 | 13.5 | -28.4 | 39.1 | 52.3* | 30.0 | .
COc1ccc(NC(=O)c2oc3ccccc3c2NC(=O)c2ccc(OC)c(OC)c2)c(OC)c1 | . | . | . | . | 1.3 | . | . | .
Cc1ccc(C)c(SCC(=O)Nc2cc(S(=O)(=O)N3CCOCC3)ccc2C)c1 | . | . | . | . | -0.6 | 0.1 | . | .
SMILES | SKKanGAS inh | Beta apoptosis | CSC inhib | Calb FLC | MPTP block | Mdm2-MdmX inh | Mdm2 MdmX conf | FLuc counter
O=C(Nc1ccc(Cl)cc1)Nc1ccc2c(c1)OCO2 | -0.5 | -8.0 | 9.7 | -1.8 | 32.7 | -72.4 | . | .
COC(=O)N1C(=O)[C@@](c2ccccc2)(C2CCCC2)N1C(=O)OC | -0.8 | 0.5 | 22.1 | 3.4 | -0.5 | 74.5* | 35.1 | .
O=C(NCCCC1CCCC1)C1CCC(=O)N(Cc2cccc(C(F)(F)F)c2)C1 (configuration not stated) | -3.1 | 10.4 | 5.6 | -16.2 | -0.6 | 0.5 | . | .
CCOc1ccc(CCNC(=O)COC(=O)c2ccc(Br)o2)cc1OCC | -6.8 | . | 6.0 | -13.3 | -0.9 | -1.8 | . | .
Cc1c(NC(N)=O)c(=O)n(-c2ccccc2)n1C | 2.8 | 7.8 | -4.1 | -2.9 | 0.2 | -5.8 | . | .
COc1cccc(-c2ccc3ncnc(NCc4ccc5c(c4)OCO5)c3c2)c1 | . | -26.9 | . | . | 1.7 | 74.2* | 75.8* | 53.0*
O=C(Nc1ccc(S(=O)(=O)N2CCOCC2)cc1)c1cccc([N+](=O)[O-])c1 | -3.4 | 4.1 | -11.0 | -13.3 | 0.6 | 13.7 | . | .
O=c1[nH]c2ccc(Cl)cc2c(-c2ccccc2)c1SC(=S)N1CCCCC1 | 66.4* | 0.2 | 27.7 | -3.1 | 1.4 | 60.7* | 44.2* | 56.6*
O=Cc1cccc(OC(=O)/C=C/c2ccco2)c1 | -4.1 | 0.9 | -1.7 | -7.7 | 2.6 | -6.2 | . | .
COc1cc(NC(=O)Nc2ccc3c(c2)OCO3)cc(OC)c1OC | 0.0 | -2.5 | -24.2 | 4.3 | 2.6 | -24.3 | . | .
CCn1c(=O)cc(SCC(=O)Nc2ccc(C)cn2)c2ccccc21 | 0.4 | 51.7 | 64.1 | -2.9 | 3.2 | 100.4* | 69.5* | 143.1*
O=C(CN1C(=O)c2ccccc2S1(=O)=O)c1ccccc1Cl | 9.4 | . | 14.9 | 11.7 | -0.1 | 58.3* | 55.2* | 82.0*
COCc1cc(/C=N\NC(=O)COc2ccc(Cl)cc2)ccc1OC | 6.7 | -0.7 | 7.4 | -2.3 | -2.8 | 3.0 | . | .
Cc1cc(=O)oc2cc(NC(=O)COc3cccc(C(F)(F)F)c3)ccc12 | . | -2.7 | 0.1 | . | 0.9 | 69.2* | 0.4 | .
COc1ccc(OC)c(NC(=O)C(=O)NNC(=O)C23CC4CC(CC(C4)C2)C3)c1 | 10.7 | 18.6 | -11.9 | -6.0 | 2.4 | 21.9 | . | .
COc1cc2c(c(OC)c1OC)-c1ccc(NC(=O)c3ccccc3)c(=O)cc1[C@@H](NC(C)=O)CC2 | 8.1 | 17.9 | 45.3 | -2.5 | -1.0 | 56.7* | 65.0* | 62.8*
